This note sets out measurements from PubChem BioAssay (NCATS).

Values joined by “and” are separate entries in the source; they are usually repeats but may differ in a detail not shown here. Equal entries are not always repeated. Unmarked numbers belong to inactive results. Results filed as inconclusive are left out. Active and inactive are the calls of the source. Unless noted, the call rests on the fitted dose curve; in most records, active means well fitted curve in the direction sought with a large enough effect; inconclusive means small, poorly fitted or top-dose-only effect, or another doubt; inactive means no such curve, though single readings can be large; an effect the other way counts as inactive or inconclusive.

Assay [1] in a line: Cell Viability - NIH 3T3 (AID 541).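 Further: cells exposed to compound for 40 hours; plate controls were DMSO alone for no effect and tamoxifen positive control for full effect; nearly all actives have a fitted effect of over 25% in size.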 Conditions: NIH 3T3 cell viability, qHTS; activity change, negative = cytotoxicity: at 92.2 µM (top of the series). An outline of the steps:
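AC50 values reflect concentration-dependent loss of intracellular ATP in NIH 3T3 cells after 40 hr treatment in complete culture medium, quantified by luciferase-based luminescence.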

The nature of assay [2]: Cellular Toxicity (caspase-3) SHSY5Y (AID 657). Further: potency means the concentration at half of the fitted maximal effect. The gist of the method:
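Luminescent caspase-3/7 readout (aminoluciferin release) in SH-SY5Y cells after 16 h compound exposure in complete medium. Activity scaled between DMSO basal and 10 uM staurosporine as 100%; concentration-response fitted to Hill equation for AC50.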

Assay [3] in a line: Cellular Toxicity (caspase-3) BJ (AID 658).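 Further: 0% = DMSO basal and 100% = 10 µM staurosporine.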 Particulars: Potency: caspase-3 activation. An outline of the steps:
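Luminescent aminoluciferin-substrate cleavage reports caspase 3/7 activity in normal human BJ fibroblasts after 16 hr compound exposure at 37 °C. Normalized to DMSO (basal) and 10 uM staurosporine (100%); AC50 from Hill fit of concentration-response.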

Assay [4] can be described thus: Cellular Toxicity (caspase-3) Mesangial (AID 660).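 Further: combined caspase 3 and 7 activity read by Caspase-Glo luminescence; cells exposed to compound for 16 h before the caspase read.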 An outline of the steps: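 Concentration-response qHTS: compound-induced rise in caspase 3/7 luminescence in human mesangial cells after 16 h, normalized to DMSO and 100 uM tamoxifen controls.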
Assay [5] can be described thus: Cellular Toxicity (caspase-3) H-4-II-E (AID 663).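 Further: cells exposed to compound for 16 hr before readout; 0% = DMSO basal and 100% = 100 µM tamoxifen.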 Conditions: Potency: caspase-3 activation. The gist of the method:
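Luminescence from caspase-cleaved aminoluciferin substrate, read 20 min after reagent addition, reports caspase 3/7 activation in rat H-4-II-E cells after 16 hr compound exposure. Normalized to DMSO (basal) and 100 uM tamoxifen (100%); AC50 from Hill fits.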

In assay [6] the target is Cytochrome P450 3A4 (Homo sapiens) (UniProt P08684). Kind of assay: qHTS Assay for Inhibitors and Substrates of Cytochrome P450 3A4 (AID 884). Further: on the % scale 0 is the no-effect control and ±100 the full control effect; nearly all actives have a fitted effect of over 50% in size. The gist of the method:
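20 nM human CYP3A4 with 25 uM Luciferin-PPXE (at KM) in 200 mM KPO4, preincubated 10 min with compound; NADPH regeneration started a 60 min RT reaction. Luciferin detected by luminescence, normalized to 57 uM ketoconazole as full inhibition.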
(In general: Quantitative high-throughput screening tests each substance at several concentrations.)

Assay [7] concerns the target Peroxisome proliferator-activated receptor delta (Homo sapiens) (UniProt Q03181). The experiment in a line: qHTS assay for small molecule antagonists of peroxisome proliferator-activated receptor delta signaling (AID 588535; active means well fitted inhibition curve with a large enough effect in the signal ratio, with a control signal flat, not every such curve was filed as active; the % refers to the signal ratio). An outline of the steps:
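GeneBLAzer PPAR-delta-UAS-bla HEK293T cells in medium with 2% charcoal/dextran FBS were preincubated 5 hrs at 37 C, then given compounds, incubated 18 hrs at 37 C, and read by CCF4 beta-lactamase fluorescence; IC50 from Hill fits.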

The target in assay [8] is Vitamin D3 receptor (Homo sapiens) (UniProt P11473). Kind of assay: qHTS assay for small molecule antagonists of vitamin D receptor signaling (AID 588541; calls by dose curve;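 further: receptor activated by calcitriol during compound treatment; on the % scale 0 is the no-effect control and ±100 the full control effect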). An outline of the steps:
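VDR-UAS-bla HEK293T cells (2000/well, 2% charcoal-stripped FBS) were treated with titrated compounds plus 1-alpha,25-dihydroxyvitamin D3 (50 nM or 3 nM final) for 16 h at 37 C. CCF4 beta-lactamase fluorescence was read; Hill fits gave IC50.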

For assay [9] the target is unchanged. Kind of assay: qHTS assay for small molecule agonists of vitamin D receptor signaling (AID 588543; calls by dose curve;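 further: 0% = DMSO basal and 100% = reference agonist control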). An outline of the steps: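 β-lactamase reporter, VDR-UAS-bla HEK293T, agonist mode. Cells plated 5 h at 37 °C, compound titration 16 h at 37 °C, CCF4 dye 2 h RT, ratio 460/530 nm. Hill fit → EC50, efficacy vs 50 nM 1α,25-(OH)2D3.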
The nature of assay [10]: qHTS assay for small molecule agonists of the antioxidant response element (ARE) signaling pathway (AID 651741; active means well fitted activation curve with a large enough effect in the signal ratio; the % refers to the signal ratio; further: potency means the concentration at half of the fitted maximal effect; on activation: % of control where 0% means no effect). The gist of the method: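 ARE-bla HepG2 cells (beta-lactamase reporter under ARE control) were plated at 2,000 cells/well, preincubated 5 h at 37 C/5% CO2, then treated with DMSO-dissolved compounds for 16 h at 37 C; LiveBLAzer B/G FRET substrate added, fluorescence read after 2 h at room temperature.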

A short description of assay [11]: qHTS assay for small molecule activators of the p53 signaling pathway (AID 651743; active means well fitted activation curve with a large enough effect in the signal ratio, not every such curve was filed as active; the % refers to the signal ratio; further: % of control where 0% means no effect). Particulars: HCT-116 p53RE-bla, beta-lactamase FRET ratio, 16 h; activation: active compounds read high. The gist of the method: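 p53RE-bla HCT-116 cells with a stably integrated beta-lactamase reporter under p53 response elements were plated, rested 5 hours at 37 C/5% CO2, then exposed to compounds in DMSO for 16 hours at 37 C. LiveBLAzer B/G FRET substrate was read after 2 hours at room temperature.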

Assay [12] in a line: qHTS assay for small molecule activators of the nuclear factor-kappa B (NF-kB) signaling pathway (AID 651749; active means well fitted activation curve with a large enough effect in the signal ratio; the % refers to the signal ratio; further: % of control where 0% means no effect). Particulars: NF-kB-bla ME-180 cells, beta-lactamase FRET ratio, 16 h; active compounds read high. The gist of the method: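 ME-180 cells stably carrying a beta-lactamase reporter under an NF-kB response element were exposed to compound or DMSO vehicle for 16 hr at 37C, 5% CO2. Pathway activation was read by FRET, since reporter expression disrupts FRET.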

Assay [13] concerns the target Tumor necrosis factor (Homo sapiens) (UniProt P01375). Kind of assay: qHTS assay to identify small molecules that stimulate Tumor Necrosis Factor-alpha (TNF-alpha) secretion (AID 651757; active means well fitted curve in the direction sought with a large enough effect in the signal ratio; the % refers to the signal ratio; further: 0% is about no effect). An outline of the steps: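 Secreted TNF-alpha from compound-treated THP-1 cells (17 hrs, 37 C) was quantified with a homogeneous time-resolved fluorescence antibody assay.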
In assay [14] the target is Nuclear receptor ROR-gamma (Homo sapiens) (UniProt P51449). The experiment in a line: qHTS assay for small molecule antagonists of the retinoid-related orphan receptor gamma (ROR-gamma) signaling pathway (AID 651802).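 Further: CHO cells with doxycycline-induced ROR-gamma expression; on the % scale 0 is the no-effect control and ±100 the full control effect; nearly all actives have a fitted effect of over 60% in size.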 An outline of the steps: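 Antagonism is scored as a fall in luminescence from a RORE-luciferase reporter in CHO cells expressing ROR under a TET-inducible promoter, measured 16hr after doxycycline induction in the presence of compound.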
Nuclear receptor ROR-gamma (Homo sapiens), sequence (P51449 whole entry, looked up): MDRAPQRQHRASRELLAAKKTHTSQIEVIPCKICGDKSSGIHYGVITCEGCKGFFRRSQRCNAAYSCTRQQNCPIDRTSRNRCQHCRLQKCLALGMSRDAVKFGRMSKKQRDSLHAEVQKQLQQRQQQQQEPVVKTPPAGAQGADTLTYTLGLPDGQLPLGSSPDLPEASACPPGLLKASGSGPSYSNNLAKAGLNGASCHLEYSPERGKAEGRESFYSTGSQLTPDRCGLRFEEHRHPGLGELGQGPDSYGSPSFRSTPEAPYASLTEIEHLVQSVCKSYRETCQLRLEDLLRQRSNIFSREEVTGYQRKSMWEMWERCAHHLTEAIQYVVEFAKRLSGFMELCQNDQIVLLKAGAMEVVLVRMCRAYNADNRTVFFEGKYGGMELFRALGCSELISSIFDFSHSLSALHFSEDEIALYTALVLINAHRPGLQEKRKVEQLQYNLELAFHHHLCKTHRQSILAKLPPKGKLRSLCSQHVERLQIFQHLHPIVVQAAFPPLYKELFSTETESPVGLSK

Assay [15] can be described thus: qHTS assay for small molecule antagonists of the retinoid-related orphan receptor gamma (ROR-gamma) signaling pathway - cell viability counter screen (AID 720652; active means well fitted curve in the direction sought with a large enough effect in the repeat runs; an effect the other way counts as inactive or inconclusive;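 further: compound exposure lasted 16 hr before ATP read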; further: potency means the concentration at half of the fitted maximal effect;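 on activity change, negative = cytotoxicity: CHO reporter cells with doxycycline-induced ROR-gamma expression; on the % scale 0 is the no-effect control and ±100 the full control effect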). The gist of the method:
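Cytotoxicity is quantified via intracellular ATP (CellTiter-Glo luminescence) in doxycycline-induced CHO ROR response element-luciferase reporter cells treated with compound for 16 hr at 37 C, 5% CO2.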

Assay [16] in a line: qHTS assay for small molecule activators of the human pregnane X receptor (PXR) signaling pathway (AID 720659; call rule not given here; further: 0% is about no effect).
The nature of assay [17]: Cell Viability - Jurkat (AID 426;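 active means dose-dependent loss of cell ATP signal giving a full or clear fitted curve, ranked by lower potency value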;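 further: potency means the concentration at half of the fitted maximal effect; cells exposed to compound for 40 hours at 37 °C before ATP read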). Conditions: qHTS. An outline of the steps:
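Seed 5000 Jurkat E6-1 cells/well; add compound; incubate 40 hr at 37 °C; add CellTiter-Glo; wait 20 min at room temperature; read luminescence. Fit concentration-response with Hill equation for AC50.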

In assay [18] the target is Peroxisome proliferator-activated receptor gamma (Homo sapiens) (UniProt P37231). The experiment in a line: qHTS assay for small molecule agonists of peroxisome proliferator-activated receptor gamma signaling (AID 588536; active means well fitted curve in the direction sought with a large enough effect in the signal ratio, with a control signal flat, not every such curve was filed as active; the % refers to the signal ratio;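 further: 0% = DMSO basal wells and 100% = rosiglitazone at 2 µM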). An outline of the steps:
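PPAR-gamma-UAS-bla HEK293 cells in medium with 1% charcoal/dextran-treated FBS were exposed to compounds for 16 h at 37 C. Beta-lactamase activity was read with CCF4 substrate (405 nm excitation, 460/530 nm emission).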

For assay [19], the target named is Estrogen receptor (Homo sapiens) (UniProt P03372). Kind of assay: qHTS assay for small molecule antagonists of estrogen receptor alpha signaling (AID 588513; active means well fitted curve in the direction sought with a large enough effect in the signal ratio, with a control signal flat, not every such curve was filed as active; the % refers to the signal ratio; further: on the % scale 0 is the no-effect control and ±100 the full control effect). The gist of the method:
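Beta-lactamase reporter, antagonist mode, HEK 293 GripTite cells; 0.5nM E2 stimulus, 18 h, 37 C; CCF4 dye 2 h RT; fluorescence. IC50 and efficacy from Hill fits, normalized to E2 and DMSO.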

For assay [20] the target is unchanged. Kind of assay: qHTS assay for small molecule agonists of estrogen receptor alpha signaling (AID 588514; calls by dose curve;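 further: 0% = vehicle only and 100% = reference agonist; nearly all actives have a fitted effect of over 70% in size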). An outline of the steps:
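Reporter-gene assay. […] controls beta-lactamase in HEK 293 GripTite cells; after 18 hrs with compound, CCF4 substrate is added for 2 hrs and fluorescence is read.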

Vitamin D3 receptor (Homo sapiens), sequence (P11473 whole entry, looked up): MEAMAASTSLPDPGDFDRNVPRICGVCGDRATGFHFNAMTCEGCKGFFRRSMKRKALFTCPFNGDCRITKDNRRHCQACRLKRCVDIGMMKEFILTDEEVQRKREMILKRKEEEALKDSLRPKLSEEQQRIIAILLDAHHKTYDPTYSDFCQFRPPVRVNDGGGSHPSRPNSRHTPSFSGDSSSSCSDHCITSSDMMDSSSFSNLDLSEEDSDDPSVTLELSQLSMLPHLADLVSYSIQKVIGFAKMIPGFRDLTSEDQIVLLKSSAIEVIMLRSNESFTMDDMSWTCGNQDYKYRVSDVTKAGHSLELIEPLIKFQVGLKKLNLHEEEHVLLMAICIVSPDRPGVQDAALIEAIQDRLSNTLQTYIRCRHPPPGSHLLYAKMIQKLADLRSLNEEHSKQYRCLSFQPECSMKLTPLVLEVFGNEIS
Tumor necrosis factor (Homo sapiens), sequence (P01375 whole entry, looked up): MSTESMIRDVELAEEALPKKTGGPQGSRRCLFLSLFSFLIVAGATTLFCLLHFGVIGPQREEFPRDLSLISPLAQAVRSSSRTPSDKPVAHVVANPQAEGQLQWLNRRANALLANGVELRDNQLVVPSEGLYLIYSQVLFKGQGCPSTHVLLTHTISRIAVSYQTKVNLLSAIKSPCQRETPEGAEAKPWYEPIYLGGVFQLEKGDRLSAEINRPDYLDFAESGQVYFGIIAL
Peroxisome proliferator-activated receptor delta (Homo sapiens), sequence (Q03181 whole entry, looked up): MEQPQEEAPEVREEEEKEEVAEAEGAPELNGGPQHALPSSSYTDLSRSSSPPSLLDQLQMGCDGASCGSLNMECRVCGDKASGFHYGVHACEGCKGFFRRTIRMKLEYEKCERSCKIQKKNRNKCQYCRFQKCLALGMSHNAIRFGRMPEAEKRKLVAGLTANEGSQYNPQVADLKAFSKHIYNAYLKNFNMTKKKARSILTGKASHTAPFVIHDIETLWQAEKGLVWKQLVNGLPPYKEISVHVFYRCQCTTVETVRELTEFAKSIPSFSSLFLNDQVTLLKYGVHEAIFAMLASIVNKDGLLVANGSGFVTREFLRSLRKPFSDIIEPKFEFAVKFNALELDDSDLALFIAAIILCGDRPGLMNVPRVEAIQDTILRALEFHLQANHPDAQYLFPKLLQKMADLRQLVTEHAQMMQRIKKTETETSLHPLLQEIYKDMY
Estrogen receptor (Homo sapiens), sequence (P03372 whole entry, looked up): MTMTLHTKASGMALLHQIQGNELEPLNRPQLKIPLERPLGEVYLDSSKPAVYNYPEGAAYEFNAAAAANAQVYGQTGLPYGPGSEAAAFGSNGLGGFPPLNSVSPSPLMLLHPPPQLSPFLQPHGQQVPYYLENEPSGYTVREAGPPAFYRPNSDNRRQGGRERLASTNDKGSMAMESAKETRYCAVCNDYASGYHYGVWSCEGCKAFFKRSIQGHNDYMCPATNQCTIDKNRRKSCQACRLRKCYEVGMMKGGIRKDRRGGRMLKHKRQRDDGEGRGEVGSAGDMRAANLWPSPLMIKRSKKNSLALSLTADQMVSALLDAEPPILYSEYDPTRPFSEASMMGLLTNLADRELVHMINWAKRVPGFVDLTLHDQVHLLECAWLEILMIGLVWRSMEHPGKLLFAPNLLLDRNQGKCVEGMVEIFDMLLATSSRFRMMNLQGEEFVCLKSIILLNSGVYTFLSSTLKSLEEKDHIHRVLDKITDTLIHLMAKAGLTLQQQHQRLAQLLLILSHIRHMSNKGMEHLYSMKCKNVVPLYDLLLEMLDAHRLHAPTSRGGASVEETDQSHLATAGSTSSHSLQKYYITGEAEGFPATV
Cytochrome P450 3A4 (Homo sapiens), sequence (P08684 whole entry, looked up): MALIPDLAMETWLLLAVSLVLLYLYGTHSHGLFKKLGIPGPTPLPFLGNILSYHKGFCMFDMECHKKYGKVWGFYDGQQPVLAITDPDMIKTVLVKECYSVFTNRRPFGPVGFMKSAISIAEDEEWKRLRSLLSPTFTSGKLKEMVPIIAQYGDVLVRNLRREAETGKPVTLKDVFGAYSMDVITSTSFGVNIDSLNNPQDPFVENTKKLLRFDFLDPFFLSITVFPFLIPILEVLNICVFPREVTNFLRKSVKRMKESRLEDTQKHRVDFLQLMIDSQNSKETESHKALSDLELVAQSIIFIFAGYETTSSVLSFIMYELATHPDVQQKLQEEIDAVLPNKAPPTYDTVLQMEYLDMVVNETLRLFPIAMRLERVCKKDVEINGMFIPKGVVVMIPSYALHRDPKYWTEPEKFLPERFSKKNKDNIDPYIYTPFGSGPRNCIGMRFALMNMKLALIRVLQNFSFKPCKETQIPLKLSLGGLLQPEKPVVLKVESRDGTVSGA
Peroxisome proliferator-activated receptor gamma (Homo sapiens), sequence (P37231 whole entry, looked up): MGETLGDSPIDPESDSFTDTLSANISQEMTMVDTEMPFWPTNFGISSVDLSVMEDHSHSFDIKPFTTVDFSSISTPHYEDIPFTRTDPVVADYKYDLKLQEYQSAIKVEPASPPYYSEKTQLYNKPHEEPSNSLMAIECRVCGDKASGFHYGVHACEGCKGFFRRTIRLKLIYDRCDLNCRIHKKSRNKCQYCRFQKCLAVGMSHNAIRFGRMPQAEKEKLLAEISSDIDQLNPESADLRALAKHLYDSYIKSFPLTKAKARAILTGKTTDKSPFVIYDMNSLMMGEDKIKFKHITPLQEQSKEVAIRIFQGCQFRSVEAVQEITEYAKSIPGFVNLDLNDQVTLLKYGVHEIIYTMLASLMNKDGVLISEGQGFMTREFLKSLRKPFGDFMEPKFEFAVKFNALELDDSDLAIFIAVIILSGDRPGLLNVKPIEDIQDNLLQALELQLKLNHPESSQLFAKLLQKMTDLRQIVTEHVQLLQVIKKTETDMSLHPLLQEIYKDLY

With `O=C(O)c1ccc([N+](=O)[O-])cc1`, the activity change, negative = cytotoxicity in assay [1] was 3.22%. Also, the Potency entry in assay [2], in [3], in assay [5], in assay [6], in assay [8] and in [9] was “inactive” throughout. The Potency entry in [10], in [13], in assay [14] and in assay [15] was “inactive” in each case. The result in [4], in assay [7] and in assay [16] was inactive. The activation in assay [11] is -2.78% and 0.222%; in assay [12], -1.53% and -0.205%.
Consider `Nc1cc(C(=O)O)c(O)c(S(=O)(=O)O)c1`, for which the Potency in [17] was over 92 µM. The activity change, negative = cytotoxicity in assay [1] was -24.6%. For the same compound, the Potency result in [2], in [6], in assay [8], in [9], in assay [10] and in assay [15] was “inactive” each time. Also, the compound was called inactive in assay [4], in assay [18] and in [16]. Besides, the activation in assay [11] is -4.77%.
As for `CCCCCCCCOc1ccc(C(=O)O)cc1`, the Potency in assay [17] is over 92 µM. Moreover, the activity change, negative = cytotoxicity in assay [1] is -11.5%. The Potency entry in assay [3], in assay [6], in assay [8], in [9], in assay [13] and in assay [14] was “inactive” each time. In assay [15], the Potency result is “inactive”. In addition, the result in assay [4] and in [16] was inactive. Also, the activation in assay [11] was 4.64%; in assay [12], -0.0346%.
Regarding `C/C=C/C=C/C=O`, the Potency in assay [17] was 29.4 µM (active); in assay [10], 37.6 µM (active); in assay [15], 29.8 µM (active). The activity change, negative = cytotoxicity in assay [1] is -142% (active). Further, the Potency entry in assay [2], in [3], in [5], in assay [6], in assay [20] and in [9] was “inactive” throughout. Further, the Potency entry in assay [13] is “inactive”. The compound was called inactive in assay [4], in [19], in assay [7] and in assay [16]. The activation in [12] was -1.3%.
`Cc1cc(-c2ccc(N=Nc3cc(S(=O)(=O)O)c4ccccc4c3N)c(C)c2)ccc1N=Nc1cc(S(=O)(=O)O)c2ccccc2c1N`: the Potency result in assay [2], in assay [20], in assay [8], in assay [9], in assay [14] and in [15] was “inactive” each time. In addition, the compound was classed as inactive in assay [4], in [19], in [7] and in [16].
Regarding `C=C1CC[C@H](O)C/C1=C/C=C1\CCC[C@]2(C)[C@@H]([C@H](C)CCCC(C)C)CC[C@@H]12`, the results for the Potency in assay [17] and in assay [2] were 27.5 µM (active) and 31.6 µM (active), respectively. In addition, the activation in assay [12] is 1.86%. Moreover, the Potency entry in assay [13] was “inactive”.
